# Laboratory results from PubChem BioAssay AID651814 (National Center for Advancing Translational Sciences (NCATS), 2012).
# Hit rate of the full screen: of about 2,100 compounds, about 590 (28%) were called active. About 42% were inconclusive and are not listed. Some of the results follow. A number with no mark means an inactive call. Calls come from the whole dose curve; as a rule, active = well fitted inhibition curve with a large enough effect; inconclusive = small, poorly fitted or top-dose-only effect; inactive = flat fitted curve, though single readings scatter.
# Target: DNA dC->dU-editing enzyme APOBEC-3F (Homo sapiens) (UniProt Q8IUX4)
# Experiment: qHTS for inhibitors of Vif-A3F interactions: Cherry picks; note: nearly all actives have a fitted effect of over 70% in size;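 for max response: % of control where 0% means no effect; active compounds raise eYFP fluorescence by blocking Vif-driven A3F loss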
# Details: HeLa A3F-eYFP + Vif (tagged APOBEC3F with the HIV-1 protein that degrades it), eYFP fluorescence, 24 h
# Summary of the method: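 Read-out: yellow fluorescence (ex 488 nm, em 500-530 nm) by laser-scanning cytometer after 24 h compound exposure, several concentrations, at 37 deg C. Cells: HeLa line stably co-expressing Vif and C-terminally eYFP-tagged A3F; MG132 served as positive control.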
# Potency is the fitted concentration of half-maximal effect.
# Sequence of DNA dC->dU-editing enzyme APOBEC-3F (Homo sapiens) (Q8IUX4 whole entry, looked up): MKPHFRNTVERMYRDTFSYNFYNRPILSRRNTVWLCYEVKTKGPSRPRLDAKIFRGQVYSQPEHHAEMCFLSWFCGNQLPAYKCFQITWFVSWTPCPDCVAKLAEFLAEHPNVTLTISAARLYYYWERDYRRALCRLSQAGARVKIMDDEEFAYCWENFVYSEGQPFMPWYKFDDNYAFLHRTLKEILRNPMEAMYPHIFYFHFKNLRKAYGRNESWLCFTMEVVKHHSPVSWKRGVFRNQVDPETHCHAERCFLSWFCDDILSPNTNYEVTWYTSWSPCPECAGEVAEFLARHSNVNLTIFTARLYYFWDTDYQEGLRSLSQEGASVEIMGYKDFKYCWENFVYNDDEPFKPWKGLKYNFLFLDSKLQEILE
Structure (SMILES),max response [%],Potency
CN1/C(=C\C=C2/SC(=S)N(CC(=O)O)C2=O)C(C)(C)c2ccccc21,-6.86,
COc1ccc(-n2c(O)c(/C=N/NS(=O)(=O)c3cccc([N+](=O)[O-])c3)c3ccccc3c2=O)cc1OC,,17.7 µM (active)
Cc1ccc(Cn2c(SCc3ccc(C(=O)NC4CCCC4)cc3)nc3ccncc32)cc1,-0.957,
CN(C)c1ccc(C=C2SC(=S)N(Cc3ccco3)C2=O)cc1,,4.98 µM (active)
CCN(CC)c1nc2ccccc2nc1C(C#N)C(=O)NCCc1ccccc1 (stereo not given),,3.66 µM (active)
C=C(/C=C/c1ccc(N(C)C)cc1)c1nc2ccccc2s1,,14.6 µM (active)
Cc1cccc2cc3c(N)c(C(=O)Nc4ccc(N5CCOCC5)cc4)sc3nc12,,11.2 µM (active)
Cn1ccnc1Sc1nc2ccccc2nc1NS(=O)(=O)c1ccccc1,-9.48,
COc1cc(N(C)C)c(OC)cc1/C=C/c1ccnc2ccccc12,,20.6 µM (active)
CCOC1=C/C(=C/c2c(N)n3nc(-c4ccccc4)sc3nc2=O)C=CC1=O,3.18,
COCCCNC(=S)N/N=C/c1ccc(OC)cc1,-0.494,
Cc1ccc(N2C(=O)c3cccc4c(N5CCN(C)CC5)ccc(c34)C2=O)c2cccnc12,,17.7 µM (active)
Cc1ccc2nc(/C(C#N)=C/c3ccc(-c4ccc(F)cc4F)o3)[nH]c2c1,,4.11 µM (active)
CCn1c2ccccc2c2cc(NC(=O)CNCc3ccccc3OC)ccc21,-24.7,
Cc1cccc2cc3c(N)c(C(=O)N4CCOCC4)sc3nc12,,7.31 µM (active)
COc1cc(OC)c(C2Nc3cccc4cccc(c34)N2)c(OC)c1,-0.492,
CC(=O)c1cc(NC(=O)c2ccc(Cl)cc2)c(=O)oc1/C=C/N(C)C,,6.27 µM (active)
COc1ccc(C(=O)C(C)[n+]2ccc(C)c3ccccc32)cc1[N+](=O)[O-] (stereo not given),1.15,
CCOc1ncccc1C(=O)NCc1ccc(OC)cc1,-24.5,
O=C1/C(=C/c2ccc(N3CCCC3)cc2)NC(=S)N1C1CC1,,5.17 µM (active)

Structure (SMILES),max response [%],Potency
COc1ccc(OC)c(/C=C/c2nc3ccccc3[nH]c2=O)c1,,18.4 µM (active)
O=C1/C(=C\c2ccc(O)c(O)c2)SC(=S)N1Cc1ccccc1,-22.4,
CCC(C)Sc1cc(-c2nc3ccccn3c2NC2CCCCC2)ccc1OC (stereo not given),-11.6,
N#CC1=C(N)C(C#N)(C#N)[C@H](c2c(F)cccc2F)[C@H]2CC3(CC=C12)OCCO3,,20.6 µM (active)
O=C(NNC1=Nc2cccc3cccc1c23)c1ccc(Br)cc1,,16.4 µM (active)
S=C(NCCSCc1ccc(Cl)cc1)Nc1ccccc1,-0.773,
Cn1c(/C=C/c2ccc([N+](=O)[O-])o2)nc2ccccc2c1=O,,16.4 µM (active)
C=CCOC(=O)C1=C(C)NC(C)=C(C(=O)OCC=C)C1c1cn(-c2ccccc2)nc1-c1ccco1,0.509,
CCOc1ccccc1Nc1nnc(-c2cc3cc(OC)ccc3oc2=O)s1,,7.31 µM (active)
C/C(CCc1ccc2c(c1)OCO2)=N\NC(=S)NC(C)C,-2.82,
O=[N+]([O-])c1ccc(C2=NN(c3ccccc3)C(c3ccco3)C2)cc1 (stereo not given),,1.25 µM (active)
Nc1c(C(=O)N/N=C/c2cccnc2)oc2nc(-c3ccccc3)cc(-c3ccco3)c12,,13 µM (active)
Cc1ccc2nc(/C(C#N)=C\c3ccc([N+](=O)[O-])o3)[nH]c2c1,,3.26 µM (active)
C[C@]12CCC[C@H](O1)c1c(cc3c(c1O)C(=O)c1c(O)cc(O)cc1C3=O)O2,,14.6 µM (active)
O=C1c2ccccc2-c2nc3ccccc3cc21,-23.6,
O=C(O)c1ccccc1/C=N/Nc1ccc(S(=O)(=O)N2CCOCC2)cc1[N+](=O)[O-],-0.875,
COc1cc(C=C2C(=O)c3ccccc3C2=O)cc(OC)c1OC,-7.21,
COCCN1C(=O)/C(=C/c2ccc(N3CCCC3)cc2)SC1=S,,4.61 µM (active)
CCOC(=O)c1c(C)sc(-c2c(-c3ccccc3)[nH]c3[nH]c(=O)[nH]c(=O)c23)c1O,-22.6,
CCn1c(O)c(/C=N/N=C/c2ccc(OC)cc2)c2cc(C3=NNC(=O)CC3)ccc21,,6.51 µM (active)

Structure (SMILES),max response [%],Potency
CCN(CC)CCCNc1ccc2ncn3c4ccc(O)cc4c(=O)c1c23,,8.2 µM (active)
Cc1nc2ccc(NC(=O)c3cc(S(=O)(=O)N(C)c4ccccc4)ccc3Cl)cc2s1,-11.3,
O=C1c2ccccc2C(=O)c2cc(N3CCCCC3)ccc21,,8.86 µM (active)
C=C(C)CNC(=S)N/N=C1\CCCCc2ccccc21,0.867,
CCNc1cc(N2CCN(C3CCCCC3)CC2)c2noc3c2c1C(=O)c1ccccc1-3,,18.4 µM (active)
COc1ccc(C(=O)NC2CCCc3ccccc32)cc1[N+](=O)[O-] (stereo not given),-23.5,
COc1ccc2c(Cl)c(C(=O)N/N=C3\CCCC(=O)C3)sc2c1,,14 µM (active)
CC(O)CN(CC(C)O)c1ccc2c(c1)Cc1cc([N+](=O)[O-])ccc1-2 (stereo not given),,3.66 µM (active)
O=C(Nc1ccc(Cl)cc1)Nc1ccon1,-9.41,
COc1ccc(NS(=O)(=O)c2cc([N+](=O)[O-])ccc2N/N=C/c2c(C)[nH]c3ccccc23)cc1,,16.4 µM (active)
COC(=O)c1c(-c2cccnc2)csc1NC(=O)c1ccc2c(c1)OCO2,-11.9,
O=C(N/N=C/c1ccc([N+](=O)[O-])o1)c1sc2ccccc2c1Cl,,8.2 µM (active)
CCn1c(/C=C/c2ccc([N+](=O)[O-])o2)nc2ccccc2c1=O,,3.26 µM (active)
O=C1/C(=C/c2ccc(O)cc2)SC(=S)N1CC1CCCO1 (stereo not given),5.6,
CC(=O)c1cccc(NC(=O)/C=C/c2ccc([N+](=O)[O-])s2)c1,,5.17 µM (active)
C[C@@H]1O[C@@H](O[C@@H]2C(=O)c3c(O)cc(O)cc3O[C@H]2c2ccc(O)c(O)c2)[C@H](O)[C@H](O)[C@H]1O,2.1,
NC(=O)c1c(NC(=O)c2ccccc2)sc2c1CCN(Cc1ccccc1)C2,,14 µM (active)
CCN(c1ccc(NC(=O)CCc2nc3sc4c(c3c(=O)[nH]2)CCCC4)cc1)C(C)C,-16.9,
COc1cccc(Sc2ccccc2/C=N/NC(N)=O)c1,-25.5,
O=C(NCC1CCCO1)c1nn2c(C(F)(F)F)cc(-c3cc(Br)cs3)nc2c1Br (stereo not given),,11.6 µM (active)
